# What was measured:
# Assay in all cases: PBM binding z-score (relative to random genomic background probes); higher = stronger binding; sequences stand for … in GC…GCGATTGACAGCGTAGAATGAAGG
# [1] = system: FXR:RXRa (NR concentration 270 nM, RXRa partner concentration 90 nM)
# Outline: (§1)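 Antibodies against each partner of ligand-free nuclear receptor dimers (one per run) detected binding on custom Agilent 4×180K protein-binding microarrays after 1 h incubation. The double-stranded probes had 34-nt variable regions carrying direct-repeat seeds, single-nucleotide variants, half-site ablations and random human genomic background sequences. Binding z-scores, from regression-normalized fluorescence, use the random background probes as reference.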
# [2] = system: LXRa:RXRa (NR concentration 270 nM, RXRa partner concentration 90 nM)
# Outline: as §1
# [3] = system: LXRa homodimer (NR concentration 270 nM)
# Outline: as §1
# [4] = system: LXRb:RXRa (NR concentration 270 nM, RXRa partner concentration 90 nM)
# Outline: as §1
# [5] = system: LXRb homodimer (NR concentration 270 nM)
# Outline: as §1
# [6] = system: PPARa:RXRa (NR concentration 270 nM, RXRa partner concentration 90 nM)
# Outline: as §1
# [7] = system: PPARg:RXRa (NR concentration 180 nM, RXRa partner concentration 90 nM)
# Outline: as §1
# [8] = system: PPARg:RXRa 270nM:90nM, anti-RXR (NR concentration 270 nM, RXRa partner concentration 90 nM)
# Outline: as §1
# [9] = system: PPARg:RXRa 30nM:10nM, anti-RXR (NR concentration 30 nM, RXRa partner concentration 10 nM)
# Outline: as §1
# [10] = system: PPARg:RXRa 90nM:30nM, anti-RXR (NR concentration 90 nM, RXRa partner concentration 30 nM)
# Outline: as §1
sequence,measurement,setting,value
ATACCAAGGTGATCGTGAGGTCATTGATACTAAC,PBM binding z-score,[1],4.13
same,PBM binding z-score,[2],4.22
same,PBM binding z-score,[3],4.81
same,PBM binding z-score,[4],3.53
same,PBM binding z-score,[5],0.748
same,PBM binding z-score,[6],3.62
same,PBM binding z-score,[7],1.7
same,PBM binding z-score,[8],1.98
same,PBM binding z-score,[9],0.601
same,PBM binding z-score,[10],1.25
ATATGTGGGTTAAGGGTCATTCAGGTTGGTTCGC,PBM binding z-score,[1],5.26
same,PBM binding z-score,[2],4.74
same,PBM binding z-score,[3],3.07
same,PBM binding z-score,[4],4.91
same,PBM binding z-score,[5],2.59
same,PBM binding z-score,[6],6.53
same,PBM binding z-score,[7],11.6
same,PBM binding z-score,[8],9.82
same,PBM binding z-score,[9],10.4
same,PBM binding z-score,[10],11.3
CAAACTAGGTCAAAGGTCAAAGTGGAGCCAACCA,PBM binding z-score,[1],7.94
same,PBM binding z-score,[2],7.01
same,PBM binding z-score,[3],5.57
same,PBM binding z-score,[4],6.96
same,PBM binding z-score,[5],3.14
same,PBM binding z-score,[6],7.45
same,PBM binding z-score,[7],13.9
same,PBM binding z-score,[8],11.2
same,PBM binding z-score,[9],12.3
same,PBM binding z-score,[10],13.7
GCGACTGGGTCATCAGCAGGTTACCATAACTTAA,PBM binding z-score,[1],2.66
same,PBM binding z-score,[2],1.93
same,PBM binding z-score,[3],-0.34
same,PBM binding z-score,[4],2.04
same,PBM binding z-score,[5],-1.03
same,PBM binding z-score,[6],4.06
same,PBM binding z-score,[7],5.18
same,PBM binding z-score,[8],4.73
same,PBM binding z-score,[9],1.52
same,PBM binding z-score,[10],3.88
CCTGCTAGGTTAATGGTCAGCTAAAGCAGCTCGC,PBM binding z-score,[1],-0.16
same,PBM binding z-score,[2],0.22
same,PBM binding z-score,[3],-0.415
same,PBM binding z-score,[4],0.0198
same,PBM binding z-score,[5],-0.231
same,PBM binding z-score,[6],0.798
same,PBM binding z-score,[7],1.47
same,PBM binding z-score,[8],3.16
same,PBM binding z-score,[9],0.835
same,PBM binding z-score,[10],2.53
CGTCCAAGGTCAGAGAGCTCAGTGAATGCCGAGT,PBM binding z-score,[1],4.73
same,PBM binding z-score,[2],2.83
same,PBM binding z-score,[3],-0.139
same,PBM binding z-score,[4],1.84
same,PBM binding z-score,[5],-0.554
same,PBM binding z-score,[6],3.92
same,PBM binding z-score,[7],1.95
same,PBM binding z-score,[8],2.52
same,PBM binding z-score,[9],0.0748
same,PBM binding z-score,[10],1.43
ACTAGCAGGCCAAGTTTAGGTCACTCAAACAAAG,PBM binding z-score,[1],0.818
same,PBM binding z-score,[2],0.384
same,PBM binding z-score,[3],0.281
same,PBM binding z-score,[4],0.929
same,PBM binding z-score,[5],-0.282
same,PBM binding z-score,[6],1.6
same,PBM binding z-score,[7],0.288
same,PBM binding z-score,[8],0.528
same,PBM binding z-score,[9],-0.151
same,PBM binding z-score,[10],0.000314
TGAATGCGGTTAAAGATCAGGGAACGTGGCGTCG,PBM binding z-score,[1],-0.28
same,PBM binding z-score,[2],-0.16
same,PBM binding z-score,[3],-0.66
same,PBM binding z-score,[4],-0.519
same,PBM binding z-score,[5],-0.199
same,PBM binding z-score,[6],1.25
same,PBM binding z-score,[7],1.64
same,PBM binding z-score,[8],3.54
same,PBM binding z-score,[9],1.66
same,PBM binding z-score,[10],2.98
TCTTGTAGATCAACAGGAGGTTAAGGAAGATCGA,PBM binding z-score,[1],0.186
same,PBM binding z-score,[2],0.637
same,PBM binding z-score,[3],-0.0408
same,PBM binding z-score,[4],0.484
same,PBM binding z-score,[5],-0.341
same,PBM binding z-score,[6],1.24
same,PBM binding z-score,[7],0.0349
same,PBM binding z-score,[8],1.22
same,PBM binding z-score,[9],2.48
same,PBM binding z-score,[10],1.68
CCAGACAGGGGAAAGGTAACTCAGTCTGGTACGC,PBM binding z-score,[1],-0.0858
same,PBM binding z-score,[2],-0.233
same,PBM binding z-score,[3],-0.21
same,PBM binding z-score,[4],0.0681
same,PBM binding z-score,[5],-0.648
same,PBM binding z-score,[6],1.46
same,PBM binding z-score,[7],2.34
same,PBM binding z-score,[8],3.79
same,PBM binding z-score,[9],1.37
same,PBM binding z-score,[10],3.25
GCGCCTGGGGCATCAGCAGGTTACCATAACTTAA,PBM binding z-score,[1],-0.344
same,PBM binding z-score,[2],-0.299
same,PBM binding z-score,[3],-0.446
same,PBM binding z-score,[4],0.294
same,PBM binding z-score,[5],-1.19
same,PBM binding z-score,[6],0.454
same,PBM binding z-score,[7],0.0238
same,PBM binding z-score,[8],-0.488
same,PBM binding z-score,[9],-0.952
same,PBM binding z-score,[10],-0.927
TCTCGGAGGAGACGAAAGGTCAGAGCTCGACATC,PBM binding z-score,[1],2.04
same,PBM binding z-score,[2],2.95
same,PBM binding z-score,[3],1.15
same,PBM binding z-score,[4],2.59
same,PBM binding z-score,[5],-0.403
same,PBM binding z-score,[6],3.49
same,PBM binding z-score,[7],3.2
same,PBM binding z-score,[8],5.01
same,PBM binding z-score,[9],3.66
same,PBM binding z-score,[10],4.7
CCTACTGGGCCAAAATGGTCATTGATGCCGATAA,PBM binding z-score,[1],-0.236
same,PBM binding z-score,[2],-0.291
same,PBM binding z-score,[3],-0.317
same,PBM binding z-score,[4],-0.55
same,PBM binding z-score,[5],-0.875
same,PBM binding z-score,[6],0.318
same,PBM binding z-score,[7],0.666
same,PBM binding z-score,[8],0.897
same,PBM binding z-score,[9],-0.124
same,PBM binding z-score,[10],0.804
CCTATTAGTTGACCATAAGGGCAACGGAAGCTCG,PBM binding z-score,[1],0.826
same,PBM binding z-score,[2],0.337
same,PBM binding z-score,[3],0.454
same,PBM binding z-score,[4],0.234
same,PBM binding z-score,[5],0.609
same,PBM binding z-score,[6],0.552
same,PBM binding z-score,[7],0.455
same,PBM binding z-score,[8],0.511
same,PBM binding z-score,[9],0.321
same,PBM binding z-score,[10],0.476
GCGACTGGGCCAAAGCAGGTTACCATAAGGTTGG,PBM binding z-score,[1],-0.0779
same,PBM binding z-score,[2],-0.533
same,PBM binding z-score,[3],-0.738
same,PBM binding z-score,[4],-0.554
same,PBM binding z-score,[5],-1.58
same,PBM binding z-score,[6],0.468
same,PBM binding z-score,[7],0.648
same,PBM binding z-score,[8],0.456
same,PBM binding z-score,[9],-0.481
same,PBM binding z-score,[10],0.0774
TCTCGGAGGACACGAAGGTCTGAGCTTTCCAGAG,PBM binding z-score,[1],-0.23
same,PBM binding z-score,[2],-0.358
same,PBM binding z-score,[3],-1.07
same,PBM binding z-score,[4],-0.541
same,PBM binding z-score,[5],-1.44
same,PBM binding z-score,[6],0.131
same,PBM binding z-score,[7],-0.309
same,PBM binding z-score,[8],0.641
same,PBM binding z-score,[9],1.91
same,PBM binding z-score,[10],1.38
ACTATCAGTTGAGACGAGGGCAACCGATAGGTTG,PBM binding z-score,[1],0.189
same,PBM binding z-score,[2],0.0109
same,PBM binding z-score,[3],-0.515
same,PBM binding z-score,[4],-0.348
same,PBM binding z-score,[5],-0.0586
same,PBM binding z-score,[6],0.26
same,PBM binding z-score,[7],0.645
same,PBM binding z-score,[8],0.00158
same,PBM binding z-score,[9],0.149
same,PBM binding z-score,[10],-0.0981
TGAATGAGATTAAAGATCAGGGAACGTGGCGTCG,PBM binding z-score,[1],-0.229
same,PBM binding z-score,[2],-0.065
same,PBM binding z-score,[3],-0.329
same,PBM binding z-score,[4],-0.322
same,PBM binding z-score,[5],-0.389
same,PBM binding z-score,[6],0.409
same,PBM binding z-score,[7],1.02
same,PBM binding z-score,[8],2.19
same,PBM binding z-score,[9],1.3
same,PBM binding z-score,[10],1.91
CGAAGTAGGTCAGAACAGGACAGTGAAGGATGAT,PBM binding z-score,[1],1.72
same,PBM binding z-score,[2],1.2
same,PBM binding z-score,[3],-0.0962
same,PBM binding z-score,[4],0.449
same,PBM binding z-score,[5],0.019
same,PBM binding z-score,[6],3.32
same,PBM binding z-score,[7],5.69
same,PBM binding z-score,[8],4.81
same,PBM binding z-score,[9],2.22
same,PBM binding z-score,[10],4.14
ACTAGCAAGCCAAGTTTGGGTCACTCAAACAAAG,PBM binding z-score,[1],-0.12
same,PBM binding z-score,[2],-0.258
same,PBM binding z-score,[3],-0.55
same,PBM binding z-score,[4],0.443
same,PBM binding z-score,[5],-0.728
same,PBM binding z-score,[6],0.909
same,PBM binding z-score,[7],-0.253
same,PBM binding z-score,[8],0.132
same,PBM binding z-score,[9],-0.505
same,PBM binding z-score,[10],-0.56
TCTTGTAGATCAAAGGTTGAGAAAGCCGAAGCCT,PBM binding z-score,[1],0.89
same,PBM binding z-score,[2],0.864
same,PBM binding z-score,[3],-0.12
same,PBM binding z-score,[4],0.541
same,PBM binding z-score,[5],-0.308
same,PBM binding z-score,[6],3.14
same,PBM binding z-score,[7],5.99
same,PBM binding z-score,[8],6.2
same,PBM binding z-score,[9],5.78
same,PBM binding z-score,[10],6.91
CGAACTAGGTCATTGACAGGCCAGTGAATAGTAA,PBM binding z-score,[1],4.02
same,PBM binding z-score,[2],2.69
same,PBM binding z-score,[3],-0.0414
same,PBM binding z-score,[4],1.9
same,PBM binding z-score,[5],-0.365
same,PBM binding z-score,[6],4.67
same,PBM binding z-score,[7],7.02
same,PBM binding z-score,[8],6.4
same,PBM binding z-score,[9],3.9
same,PBM binding z-score,[10],5.91
GCAAGTTGGTCAGTAAAAGGTCACACACCGGTCG,PBM binding z-score,[1],3.28
same,PBM binding z-score,[2],4.29
same,PBM binding z-score,[3],4.58
same,PBM binding z-score,[4],4.17
same,PBM binding z-score,[5],0.833
same,PBM binding z-score,[6],4.62
same,PBM binding z-score,[7],3.08
same,PBM binding z-score,[8],4.43
same,PBM binding z-score,[9],2.58
same,PBM binding z-score,[10],3.92

# Reference: the supplement of paper PMC6555819
